Data on 58 compounds can be found in PubChem BioAssay AID463173 (ICCB-Longwood Screening Facility, Harvard Medical School, 2010).

Hit rate of the full screen: of about 52,000 compounds, about 1,700 (3.3%) were called active. This is one part of a sample in which actives are shown more often than they occur. A number with no mark means an inactive call. Rule as the data show it: active = survival mostly below about 52% (no sharp cut-off); inactive = mostly above about 56%.

This assay relates to Wild type. As to the kind of experiment: S. aureus survival, RN4220 and DeltatarO strains – OD600, teichoic acid synthesis inhibitors, primary screen (AID 463173). Conditions: S. aureus RN4220 wild type/DeltatarO growth, OD600, 18 h, active compounds read low, screened at 18.75 µg/mL (by protocol).
For the compound `Cc1oc(-c2cccc(Cl)c2)nc1CN1CCCC(C(=O)NCc2ccc(F)cc2)C1` (stereo not drawn), the survival was 64%.

On to `O=c1c2ccccc2n(Cc2ccccc2F)c(=O)n1-c1cccc(F)c1`, for which the survival was 75%.

In the case of `COc1ccccc1N1CCN(c2ncnc3c2cnn3-c2cccc(Cl)c2)CC1`, the survival is -4% (active).

`O=C(Cn1nc(-c2ccc(Cl)cc2)ccc1=O)NCCc1ccccc1`: the survival is 45%.

With `COc1ccc(-c2cc(C(=O)N3CCN(c4ccc(F)cc4)CC3)no2)cc1OC`, the survival is 72%.

On to `Cc1c(C(=O)NCc2ccc(N(C)C)cc2)oc2c1-c1nn(Cc3cccc(Cl)c3)cc1CC2`, for which the survival was 91%.

Turning to `CC(C)(C)OC(=O)N1CCC(c2c(C(=O)NCc3ccccn3)cnn2-c2ccccc2)CC1`, the survival is 73%.

On to `Cc1ccc(C)c(CN2CCCN(Cc3ccccc3C)S2(=O)=O)c1`, for which the survival is 76%.

`CCCc1nc2sc3c(N4CCCCC4)ncnc3c2c2c1CCCC2`: the survival is 13% (active).

Turning to `COc1ccc(-c2nnc(SCC(=O)Nc3cccc(C(F)(F)F)c3)s2)cc1`, the survival is 99%.

On to `CCc1cccc(NC(=O)c2cc3c(s2)-c2ccccc2OC3)c1`, for which the survival was 86%.

With `CCc1nn2c(=O)cc(COC(=O)Cc3ccccc3)nc2s1`, the survival is 59%.

Consider `O=C(NC1CCCCC1)c1cc(Nc2cccc(C(F)(F)F)c2)nc2ccccc12`, for which the survival is 72%.

On to `Cc1ccnc(NS(=O)(=O)c2cc(-c3cc(C)no3)ccc2C)c1`, for which the survival is 78%.

`CCc1ccc2nc(N3CCCC3)c(C#N)cc2c1`: the survival was 108%.

Turning to `Cc1cccc(-c2noc(CN(C(=O)COc3ccc(Br)cc3C)C(C)C)n2)c1`, the survival is 30%.

Turning to `Cc1ccc(-c2noc(CNC(=O)c3ccc(C(C)(C)C)cc3)n2)cc1`, the survival was 89%.

For `CC1=C(c2ccc(C(C)C)cc2)S(=O)(=O)N=C1N1CCC(C(=O)NCc2ccc(C)o2)CC1`, the survival was 63%.

On to `Cc1cc(C)cc(NC(=O)CCCc2nnc3n(CC(C)C)c(=O)c4sccc4n23)c1`, for which the survival was 97%.

Take `Cc1nn(CC(=O)NCCc2ccc(Cl)cc2)c(=O)c2cc3cc(F)ccc3n12`: the survival is 74%.

As to `Cn1c(=O)c2cc(C(=O)NC3CCCCCC3)sc2c2ccccc21`, the survival is 89%.

Turning to `COc1ccc(OC)c(NC(=O)CSc2ccnc(=O)[nH]2)c1`, the survival was 80%.

`CCCCN(CCCNC(=O)c1cc(Nc2ccc(OC)c(OC)c2)nc2ccccc12)Cc1ccccc1`: the survival was 79%.

As to `C=CCC(CC=C)(CNC(=O)C(=O)Nc1ccc(Br)cc1)c1ccc(OC)c(OC)c1`, the survival was 90%.

Consider `Cn1c(=O)c2c(-c3ccccc3)n3c(c2n(C)c1=O)C(c1ccc([N+](=O)[O-])cc1)Nc1ccccc1-3` (stereo not drawn), for which the survival was 21%.

Take `O=C(NC1CC(=O)N(c2ccc(F)cc2)C1)c1ccc(S(=O)(=O)N2CCCCC2)cc1` (stereo not drawn): the survival is 83%.

As for `COc1ccccc1N1CCN(C(=O)c2cc(S(=O)(=O)N3CCC(C)CC3)cn2C)CC1`, the survival is 0% (active).

With `O=C(CCS(=O)(=O)c1cccs1)Nc1ccc(C(=O)Nc2ccccc2F)cc1`, the survival was 135%.

In the case of `CCc1ccc(NC(=O)N(Cc2cn(CC)c3ccccc23)C2CCCCC2)cc1`, the survival is 0% (active).

With `COc1ccc(N2CCN(C(CNC(=O)C(=O)NCCc3ccccc3)c3cccnc3)CC2)cc1` (stereo not drawn), the survival was 84%.

As to `COc1ccc(C2C(C(=O)Nc3ccccc3)=C(C)Nc3c(C(=O)Nc4ccccc4)cnn32)cc1` (stereo not drawn), the survival is 134%.

For `COC(=O)c1ccccc1NC(=O)CCc1c(C)nc2c(c(C)nn2-c2ccccc2)c1C`, the survival was 117%.

`COc1ccc(NC(=O)N(C(C)C)C2CCN(C(C)=O)CC2)c(OC)c1`: the survival was -4% (active).

As to `Cc1ccc(NC(=O)c2cc(S(=O)(=O)N3CCC4(CC3)OCCO4)ccc2F)cc1Cl`, the survival was 87%.

In the case of `CC1CN(C(=O)C(C)Sc2nc(-c3ccccc3)cc(C(F)(F)F)n2)CC(C)O1` (stereo not drawn), the survival was 101%.

With `CCCCC(=O)Nc1ccc(NC(=O)C2CC2)nc1`, the survival was 101%.

In the case of `CCC/C(O)=C1\C(=O)CC(C)(C)CC1=Nc1ccncc1`, the survival was 115%.

Consider `O=C(CCn1ccc2cc(S(=O)(=O)N3CCCC3)ccc21)NCc1ccccc1Cl`, for which the survival is 14% (active).

Consider `CCN(C(=O)c1cc2c(=O)oc3ccccc3c2s1)c1cccc(C(F)(F)F)c1`, for which the survival was 131%.

For `CCOC(=O)c1ccccc1NC(=O)Cc1c(C(=O)O)c(C)cn1C`, the survival is -1% (active).

For `CC(C)c1ccc(C(=O)Nc2cccc3cccnc23)cc1`, the survival was -3% (active).

With `COc1ccc(OC)c2sc(N3CCN(C(=O)C(C)(C)C)CC3)nc12`, the survival was 69%.

Turning to `CC1CCc2c(sc(NC(=O)CCCOc3ccccc3)c2C(N)=O)C1` (stereo not drawn), the survival is 91%.

`CCc1c(C)nc(SCc2nc(-c3ccccc3)no2)[nH]c1=O`: the survival is 118%.

Consider `O=S(=O)(NCc1nc2cccnc2n1Cc1ccc(F)cc1)c1ccc(Cl)s1`, for which the survival is -6% (active).

Regarding `COc1ccc(OC)c(CNC(=O)c2ccc(-c3nc(CSc4ccccc4)c(C)o3)cc2)c1`, the survival was 129%.

As to `Cc1ccc(C(=O)N2CC3(C)CC2CC(C)(C)C3)cc1` (stereo not drawn), the survival was 110%.

Consider `Cc1ccc2nc(Cl)c3cc(C(=O)NC4CCC(C)CC4)sc3c2c1` (stereo not drawn), for which the survival was 72%.

Turning to `CCOc1ccc(Nc2nn(-c3ccc(OC(F)(F)F)cc3)nc2C(C)=O)cc1`, the survival was 123%.

Take `COc1ccc(O)c(C2Nc3ccccc3-n3c(-c4ccccc4)c4c(=O)n(C)c(=O)n(C)c4c32)c1` (stereo not drawn): the survival is -6% (active).

Consider `COc1cccc(NC(=O)N(Cc2nc3ccccc3c(=O)[nH]2)C2CCCCC2)c1`, for which the survival was 122%.

On to `CC1=C(C(=O)NCc2cccc(Br)c2)C2(CCCCC2)OC1=O`, for which the survival was 82%.

On to `CC(C)(C)Sc1ccc(SC#N)s1`, for which the survival is 23% (active).

Consider `CCC(=O)N1CCc2cc(S(=O)(=O)NC(C(=O)NCc3ccccc3Cl)C(C)C)ccc21` (stereo not drawn), for which the survival was 84%.

Take `Cc1ccccc1Nc1c(-c2ccc(Cl)s2)nc2cccc(C)n12`: the survival was 80%.

Turning to `Cc1ccc(O)c(-c2n[nH]c3c2C(c2ccccc2F)N(Cc2ccco2)C3=O)c1` (stereo not drawn), the survival is 11% (active).

As for `COC(=O)c1ccc(NC(=O)CCCC(=O)OCC(=O)c2ccc(Cl)cc2)cc1`, the survival was 87%.

Take `CCOc1ccc(CNC(=O)c2cc3c(s2)-c2ccccc2OC3)cc1`: the survival was 91%.
